FBW7 act = human FBW7 E3 ligase activation, primary screen | Q969H0 | AlphaScreen FBW7–phospho-cyclin E peptide binding, activator screen | normalized activity (activation), % at 26.1 µM | 0.13% of 650,000 active; in the data active means normalized activity above about 1.9%;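 further: purified mutant Fbw7 with reduced substrate affinity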
MITF primary = human MITF inhibition, primary screen. O75030. AlphaScreen MITF homodimerization, bead proximity signal. inhibition, % at 2.6 µM. 0.91% of 650,000 active; in the data active means inhibition above about 50%;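 further: 0% = vehicle wells with protein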
GPR151 ag = human GPR151 activation. Q8TDV0. PathHunter beta-arrestin GPR151 cells, luminescence. activation, % at 11.2 µM. 1% of 650,000 active; in the data active means activation above about 4.9%;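 further: 0% = median of compound wells and 100% = cells with positive control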
Target sequence (Q8TDV0 whole entry, looked up): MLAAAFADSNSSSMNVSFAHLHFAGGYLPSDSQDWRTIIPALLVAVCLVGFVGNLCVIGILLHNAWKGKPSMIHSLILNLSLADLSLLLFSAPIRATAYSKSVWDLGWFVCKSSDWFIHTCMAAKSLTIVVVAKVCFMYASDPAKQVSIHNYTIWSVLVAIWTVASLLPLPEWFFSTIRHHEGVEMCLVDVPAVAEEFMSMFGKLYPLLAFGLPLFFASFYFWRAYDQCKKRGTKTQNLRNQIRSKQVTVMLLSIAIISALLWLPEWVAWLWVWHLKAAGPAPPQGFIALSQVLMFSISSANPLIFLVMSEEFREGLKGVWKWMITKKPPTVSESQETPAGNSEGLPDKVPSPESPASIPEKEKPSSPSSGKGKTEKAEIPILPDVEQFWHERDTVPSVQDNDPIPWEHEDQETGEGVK
TEAD-YAP inh = TEAD-YAP interaction inhibition. HEK-TIYL cells, TEAD-Gal4/YAP UAS-luciferase luminescence. inhibition, % at 9.12 µM. 1.4% of 640,000 active. AID 1259422; in the data active means inhibition above about 32%;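 further: 0% = median of test compound wells and 100% = reference inhibitor wells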
* hit, by the source's call; · = no result given. Only some compounds are listed: those with a hit (about 3.5% of all), similar ones and a draw of the others.

SMILES	FBW7 act	MITF primary	GPR151 ag	TEAD-YAP inh
COc1cccc(-c2nc(C(N)=O)c3[nH]c(=O)n(-c4cccc(C)c4)c3n2)c1	0.0	-4.2	-0.8	7.1
CCOc1ccc(C2NC(=O)NC(C)=C2C(=O)OCc2ccc3c(c2)OCO3)cc1 (centres undefined)	0.3	15.2	0.3	56.0*
CSc1ccc(C2N=C(c3ccccc3)NO2)cc1 (centres undefined)	0.0	1.4	0.2	-59.6
CCCCNc1ncnc2ccc(Br)cc12	0.1	-6.0	3.3	44.9*
COc1ccc2nc(NC3=NC(C(=O)Nc4ccccc4)CC(=O)N3)nc(C)c2c1 (centres undefined)	0.4	16.4	0.5	5.1
CC(C)COc1ccc(C(=O)Nc2sc3c(c2C(=O)O)CC(C)(C)OC3)cc1	0.1	4.8	0.7	20.4
CCOC(=O)c1[nH]c(CBr)c(C(=O)OCC)c1C	0.0	8.0	2.0	-6.9
Cc1cnc(NC(=O)c2ccc(Cn3ccnc3)cc2)s1	0.0	-0.4	-0.6	61.0*
C=CCN1C=C/C(=C\C=C(C#N)C#N)c2ccccc21	-1.8	68.4*	-1.5	12.9
N/C(=N\c1nc2ccccc2o1)NC(=O)Nc1ccc(Cl)c(Cl)c1	0.0	0.3	1.1	-1.7
O=C(Nc1nc(-c2ccncc2)cs1)C1Oc2ccccc2O1	0.0	6.9	-0.6	0.5
O=C(c1cccnc1)N1CCN(Cc2ccccc2)CC1	-0.1	47.3	0.8	8.8
COc1ccc(CC(=O)Nc2cc(Nc3ccccc3-c3ncco3)c(C(F)(F)F)cn2)cc1	-0.1	-13.6	-0.7	53.7*
O=C(CSc1ncccc1-c1nc2ccccc2[nH]1)NCc1ccco1	-0.1	-9.6	0.3	9.8
c1cc(Nc2cc(C3CC3)[nH]n2)cc(Nc2ccc(N3CCOCC3)cc2)n1	-0.6	13.9	0.6	85.4*
CC(=O)Nc1cc(-c2ccc(C)cc2)[nH]n1	1.9*	19.1	0.4	-57.9
CCOc1ccc(S(=O)(=O)Nc2cc3c(C(=O)OC)c(C)oc3c3ccccc23)cc1	0.0	-1.9	1.8	63.1*
N#Cc1c(N)nc(SCC(=O)O)c(C#N)c1-c1ccc(O)cc1	0.1	-8.6	4.6	-2.7
O=c1c2ccccc2nc(-c2ccc([N+](=O)[O-])cc2)n1-c1ccc(Oc2ccccc2)cc1	-0.2	20.1	3.2	4.8
C(=N\Nc1ccccn1)/c1sc(N2CCCCC2)nc1-c1cccs1	0.2	5.0	-0.8	67.1*
O=[N+]([O-])c1ccc(-c2nsc3c(N4CCCC4)ncnc23)cc1	-0.1	18.2	0.6	-25.5
CCc1cccc(C)c1NC(=O)CN1C(=O)C2C3C=CC(C3)C2C1=O (centres undefined)	0.0	-4.4	-0.1	-2.4
COc1ccc(S(=O)(=O)N2Cc3ccccc3CC2C(=O)Nc2ccc(C)cc2)cc1 (centres undefined)	-0.1	-4.6	0.8	33.0*
CCOCCCNC(=O)CN1CC(=O)N2CCCC2C1=O (centres undefined)	1.0	12.7	-2.7	0.5
COc1ccccc1Oc1ccc(S(=O)(=O)NCCC(=O)O)cc1	0.2	19.1	0.4	6.4
SMILES	FBW7 act	MITF primary	GPR151 ag	TEAD-YAP inh
O=c1c2c([N+](=O)[O-])cc([N+](=O)[O-])cc2sn1-c1ccccc1	0.2	6.0	-0.1	17.0
COc1ccc(/C=N/Nc2nc3ccccc3s2)cc1	0.0	1.1	0.6	34.1*
Oc1cccc(C(Nc2nccs2)c2ccc3cccnc3c2O)c1 (centres undefined)	-1.2	68.8*	0.4	73.5*
COc1cccc(-c2csc3nnc(SCC(=O)c4ccc(NC(C)=O)cc4)n23)c1	13.1*	10.4	0.0	3.3
CC(Sc1nnc(-c2ccc(Cl)cc2Cl)o1)C(=O)NC(c1ccccc1)c1ccccc1 (centres undefined)	-0.2	1.8	-0.7	-2.6
CNC(=O)c1ccccc1Nc1cc(Nc2ccc3[nH]cc(C(=O)C(=O)N(C)C)c3c2)ncc1C(F)(F)F	0.2	19.3	-0.9	50.6*
CCN(CC)c1ccc(/C=N/NC(=O)c2cccnc2)c(O)c1	-0.1	28.2	-0.9	70.4*
CC1(Cc2ccc3c(c2)OCO3)C(=O)Nc2ccc(-c3cccnc3)cc21 (centres undefined)	0.2	10.6	0.7	42.1*
Cc1ccc(-c2cn3c(n2)sc2cc(C)ccc23)cc1	1.4	-4.7	-4.1	78.3*
CCCC1=NN2C(=N)/C(=C/c3cc(Cl)c(OCCOc4cccc(C)c4)c(OCC)c3)C(=O)N=C2S1	-0.1	8.4	1.1	-8.7
O=C(NCCCN1CCN(C2CCCCC2)CC1)Nc1cccc2ccccc12	0.0	-0.7	0.4	7.4
N#Cc1cc2cc3c(cc2nc1NCCCNC(=O)Cc1ccccc1)OCO3	0.3	9.8	-0.5	34.0*
O=C1CCCC2=C1C(c1ccc(O)cc1)Nc1ccc(C(=O)c3ccccc3)cc1N2 (centres undefined)	-0.1	4.0	0.3	33.9*

Screening data (PubChem)
